ClpP mod: qHTS Assay for Activators of ClpP; ATP-dependent Clp protease proteolytic subunit (Bacillus subtilis (strain 168)), P80244; 340,000 tested, 1.9% active; AID 651965, 2013; purified B. subtilis ClpP, FRET peptide cleavage, 20 min; Potency, µM (top dose mostly 57.5 µM), for the others: top-dose activity change, negative = active; active means well fitted falling curve with a large enough effect; inconclusive means small, poorly fitted or top-dose-only effect; inactive means no such curve, though single readings can be large or run the other way; further: potency means the concentration at half of the fitted maximal effect; the source files actives as falling curves though it sought activators and does not explain the sign; nearly all actives have a fitted effect of over 65% in size
Target sequence (P80244 whole entry, looked up): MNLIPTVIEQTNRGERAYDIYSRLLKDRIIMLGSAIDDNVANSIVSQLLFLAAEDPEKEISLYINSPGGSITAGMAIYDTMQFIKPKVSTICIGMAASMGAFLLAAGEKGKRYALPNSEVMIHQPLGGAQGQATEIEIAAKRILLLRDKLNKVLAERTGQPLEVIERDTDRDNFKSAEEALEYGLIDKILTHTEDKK
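FRET quenching reversal measured ClpP activation: 10 microg/mL B. subtilis ClpP at pH 8 with the FRET-FV decapeptide, read at 430 nm after 320 nm excitation. The 20-min minus 0-min signal was scaled between DMSO/no-enzyme wells and ADEP (5.8 microM final).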
NPSR antagonist: qHTS Assay for Antagonists of the Neuropeptide S Receptor: cAMP Signal Transduction; Potency, µM (titrated, usually from 38.3 µM), without a hit: at the top dose activity change, negative = inhibition, actives largely listed as inhibitors; Q6W5P4; AID 1461, 2008; CHO-NPSR cells, cAMP TR-FRET, antagonist mode; 220,000 tested, 1% active; further: potency means the concentration at half of the fitted maximal effect; on the % scale 0 is the no-effect control and ±100 the full control effect; nearly all actives have a fitted effect of over 50% in size
PKM2 activator: qHTS Assay for Activators of Human Muscle isoform 2 Pyruvate Kinase; Pyruvate kinase PKM (Homo sapiens), P14618; purified PKM2, Kinase-Glo ATP luminescence, activation; response scale: 0% is enzyme alone, no compound; Potency, µM (doses to about 57.5 µM), for the others: at the highest dose activation, actives largely listed as activators; 260,000 tested, 0.34% active; AID 1631, 2009; further: potency means the concentration at half of the fitted maximal effect; on the % scale 0 is the no-effect control and ±100 the full control effect; nearly all actives have a fitted effect of over 55% in size
Target sequence (P14618 whole entry, looked up, canonical isoform): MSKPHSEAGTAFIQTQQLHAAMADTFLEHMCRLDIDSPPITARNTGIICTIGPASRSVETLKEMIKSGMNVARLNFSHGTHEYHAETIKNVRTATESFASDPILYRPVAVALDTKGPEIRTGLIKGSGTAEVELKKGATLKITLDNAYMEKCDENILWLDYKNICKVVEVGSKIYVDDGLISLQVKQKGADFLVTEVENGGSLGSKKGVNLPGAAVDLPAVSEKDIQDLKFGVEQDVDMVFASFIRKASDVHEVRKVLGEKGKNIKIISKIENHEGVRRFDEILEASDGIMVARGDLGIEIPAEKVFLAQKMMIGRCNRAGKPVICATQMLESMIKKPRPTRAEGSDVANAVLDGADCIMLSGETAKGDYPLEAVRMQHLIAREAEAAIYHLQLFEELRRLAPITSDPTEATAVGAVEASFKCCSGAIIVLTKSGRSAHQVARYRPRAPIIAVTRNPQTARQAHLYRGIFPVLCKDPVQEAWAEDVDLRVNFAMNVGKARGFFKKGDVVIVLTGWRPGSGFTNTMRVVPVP
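Kinase-Glo luminescence reports ATP generated from ADP (0.1 mM) and PEP (0.5 mM) by purified hPK-M2 after 1 h at room temperature, pH 7.2 imidazole buffer; intermediate enzyme activity allows detecting inhibitors and activators.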
IL2 activator: qHTS of IL-2 Activators; IL-2 activation reporter assay, cell-based qHTS; stimulated with anti-CD3/CD4/CD28 beads; in transgenic mouse T cells; activation, % (series mostly up to about 46 µM); 360,000 tested, 0.065% active; in the data active means activation above about 50%; inconclusive means mostly about 30% to 49%; further: 0% is about no effect
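Using fluorescent plate cytometry, EGFP and DsRed are detected in transgenic mouse T cells stimulated 18 h at 37 degrees C with antibody-coated beads after 60 min compound pretreatment.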
* hit, by the source's call; ? = inconclusive; . = not tested or not shown; [ ] = another dose, or the depositor's remark. Hits are enriched below; roughly 2% of the tested compounds scored in any of these assays. Unless noted, the call rests on the fitted dose curve; in most records, active means well fitted curve in the direction sought with a large enough effect; inconclusive means small, poorly fitted or top-dose-only effect, or another doubt; inactive means no such curve, though single readings can be large; an effect the other way counts as inactive or inconclusive.

SMILES	ClpP mod	NPSR antagonist	PKM2 activator	IL2 activator
CCCCn1c(NS(=O)(=O)c2ccc(C)cc2)c(S(=O)(=O)c2ccccc2)c2nc3ccccc3nc21	25µM*	?	12%	0
CC(C)N(Cc1nc(-c2ccc(Cl)cc2)no1)C(=O)C12CC3CC(CC(C3)C1)C2	2%	-9%[46.1 µM]	-3%	1
CC(C)C[C@@H](NC(=O)C1CCC(CNC(=O)[C@@H]2CCCN2C(=O)OC(C)(C)C)CC1)C(=O)O (stereo partly specified)	.	.	.	1
COc1ccc(CCNC(=O)c2[nH]c(C)c(C(C)=O)c2C)cc1	35µM*	-10%[46.1 µM]	25%	0
COC(=O)c1c(NC(=O)c2cc3nc(-c4ccc(OC)cc4)cc(C(F)(F)F)n3n2)sc2c1CCCC2	28µM*	.	.	.
COc1ccc2c(c1OC)C(=O)OC2Nc1nc(-c2ccc(-c3ccccc3)cc2)cs1 (stereo unspecified)	16µM*	-31%	-13%	3
COc1cc2c(cc1OC)-c1cc(N3CCCCCC3)nc(=O)n1CC2	25µM*	1%[46.1 µM]	7%	-3
CCOc1ccccc1-c1nc2c(C(C)(C)C)nn(C)c2c(=O)[nH]1	.	-3%	1%	.
CCOc1ccccc1NC(=O)NNC(=O)c1ccc2ccccc2c1	32µM*	.	-4%	-1
N#Cc1cccc(NC(=O)CSc2ccc3c4c(cccc24)C(=O)c2ccccc2-3)c1	-2%	-18%[46.1 µM]	7%	9
CCSc1nc2ccc(OC)cc2cc1C#N	-24%	-23%	-7%	-1
COc1ccc(OC)c(S(=O)(=O)Nc2c(C)cccc2C)c1	.	-3%	2%	1
CCN(CC)S(=O)(=O)c1ccc(C)c(NC(=O)COc2ccc3c(C)cc(=O)oc3c2)c1	25µM*	3%	-1%	0
COc1ccc(CCN(C)C(=O)c2cncc(Br)c2)cc1OC	.	.	3%	0
Cc1cccc(-c2noc(-c3cc4ccccc4oc3=O)n2)c1	8.9µM*	-7%[46.1 µM]	-7%	0
COc1cccc(-c2cnc(NCc3cc(Cl)ccc3O)n2C)c1	28µM*	-31%[46.1 µM]	?	-2
COc1ccc(NC(=S)N2CCCC2)c(OC)c1	.	6%	-1%	-2
CC(=O)Oc1cccc(C(=O)Nc2ccc(NC(=O)c3cccs3)cc2)c1	-5%	.	-3%	1
Cc1cc(-c2ccccc2)c2c3c(c(-c4ccccc4)n2n1)c(=O)n(C)c(=O)n3C	0%	-5%[46.1 µM]	9%	70*
CCCCNc1c2c(nc3c(-c4ccccc4)c(C)nn13)CCC2	742%	10µM*	-4%	-1
Cc1cc(-c2n[nH]c(=S)n2/N=C/c2ccc(C)s2)n[nH]1	1%	-5%	-14%	0
Cc1ccc(S(=O)(=O)Nc2ccccc2C(=O)N2CCOCC2)cc1	0%	.	-1%	-2
Cc1ccc2[nH]c(=O)c3cc(C(=O)N4CCN(c5ccccc5)CC4)sc3c2c1	-2%	.	.	.
COc1cc2c(cc1OC)-c1cc(NC3CCCCCC3)nc(=O)n1CC2	25µM*	0%[46.1 µM]	14%	-4
COc1cccc(-n2nnnc2SCC(=O)NC2CCCC2)c1	-1%	-10%[46.1 µM]	-5%	1
SMILES	ClpP mod	NPSR antagonist	PKM2 activator	IL2 activator
CCOC(=O)CC1C(=O)NCCN1c1nc2c(C)cccn2c(=O)c1/C=C1\SC(=S)N(CC(C)C)C1=O (stereo unspecified)	.	10µM*	1%	.
CC(C)COc1ccc(-c2nnc(-c3ccco3)o2)cc1	16µM*	-27%[46.1 µM]	12%	5
Nc1cc(C(=O)OCC(=O)NC(c2ccccc2)c2ccccc2)ccc1Cl	25µM*	-1%	-6%	0
CN1CCc2c(sc3c2C(=O)NC(c2ccccc2)N3)C1 (stereo unspecified)	1%	-10%	-4%	4
c1coc(Cn2c(-c3ccco3)nc3ccccc32)c1	28µM*	1%[46.1 µM]	3%	-1
Cc1ccc(NC(=O)Cn2c(=O)oc3cc(S(=O)(=O)N4CCCCC4)ccc32)c(Cl)c1	0%	.	.	.
Cc1ccc(-c2cc(-c3ccc4c(c3)OCO4)c(C#N)c(N)n2)o1	35µM*	?	10µM*	3
Cc1ccc(-n2ncc3c(SCc4cccc(C)c4)ncnc32)cc1	28µM*	13%	0%	-2
CC(=O)O[C@]1(C(C)=O)CC[C@H]2[C@@H]3C[C@H](C)C4=CC(=O)CC[C@]4(C)[C@H]3CC[C@@]21C	-1%	2.5µM*	-1%	-1
Cc1cccc2nc(CSc3nnnn3-c3ccccc3)cn12	-4%	-10%[46.1 µM]	20%	3
CC1=C(C(=O)OC2CCCCCCC2)C(c2ccc(O)cc2)NC(=O)N1 (stereo unspecified)	-1%	-9%[46.1 µM]	1%	1
Cc1ccnc(Nc2nc(-c3ccc(O)cc3O)cs2)c1	-1%	.	2%	0
COc1ccc(CC(=O)Nc2ccc(-c3cn4cccc(C)c4n3)cc2)cc1OC	?	-24%[46.1 µM]	-3%	0
COc1ccccc1N1CCN(c2ncnc3c2c(-c2ccccc2)cn3-c2cccc(C)c2)CC1	11µM*	.	.	.
CC(=O)Nc1ccc(-c2cc3ccccc3o2)cc1	14µM*	-15%[46.1 µM]	-2%	0
CC(O)(c1cccnc1)c1nc(-c2ccc3ccccc3c2)cs1 (stereo unspecified)	-10%	.	.	-1
CC(C)C(NC(=O)CN1C(=O)c2cccc3cccc1c23)C(C)C	?	.	3%	-1
CCOC(=O)c1c(C)[nH]c(C)c1C(=O)CSc1nc2ccccc2c(=O)n1-c1ccc(F)cc1	.	-58%	1%	-1
Cc1cccc(OCCN2CSC(=S)N(C)C2)c1	-2%	6%[46.1 µM]	-13%	0
COC(=O)c1sccc1-c1ccc(/C=N/OC(=O)c2ccccc2)o1	32µM*	?	5%	-2
COC(CNC(=O)c1c[nH]c2ccc(S(=O)(=O)N3CCC4(CC3)OCCO4)cc2c1=O)OC	22µM*	4%	5%	4
Clc1ccc2oc(-c3cccnc3)nc2c1	25µM*	?	3%	-2
Cc1ccc(C)c(SCC(=O)NC(=O)Nc2ccc3c(c2)OCCO3)c1	-2%	-4%	6%	0
COc1ccc(-c2c[n+]3c4n2CCCCC4=C(c2ccc(Br)cc2)C3)cc1	22µM*	?	-1%	-1
CCCCN1C(N)=NC[C@@H]1c1ccccc1	-5%	.	.	0
SMILES	ClpP mod	NPSR antagonist	PKM2 activator	IL2 activator
CC[n+]1c(/C=C/c2ccc(N(C)C)cc2)ccc2ccccc21	0%	5µM*	-28%	0
CC(C)C(=O)NC(c1ccco1)c1c(O)ccc2ccccc12 (stereo unspecified)	22µM*	-22%[46.1 µM]	6%	1
CCN1CCN(CCCNC(=O)Cn2nc(C)n3c(cc4c(OC)cccc43)c2=O)CC1	19%	.	.	.
CCCCOC(=O)Nc1ccc(S(=O)(=O)Nc2ncccn2)cc1	.	1%	-7%	-1
O=C(NNc1ccccc1)C(=O)NNS(=O)(=O)c1ccc([N+](=O)[O-])cc1	.	19%	-23%	-2
Cc1nc(-c2ccc(S(=O)(=O)N3CCN(C4c5ccccc5-c5ccccc54)CC3)s2)cs1	28µM*	-1%	4%	0
COc1ccccc1CNC(=O)Cn1cccc1C(=O)c1ccccc1C	-1%	.	.	-4
C#CC(=O)N(c1ccc(OC)c(OC)c1)C(C(=O)NC1CCCC1)c1cccs1 (stereo unspecified)	-20%	13µM*	-11%	1

Source: PubChem (National Center for Advancing Translational Sciences (NCATS))
